In test [1] the test system is PRMT1 (protein arginine N-methyltransferase 1). In words: PRMT1 binders on small-molecule microarrays, primary screen, biochemical, small-molecule microarray, 635 nm fluorescence (AID 1088).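 Also: binding of Prmt1 protein to compounds spotted on small-molecule microarray slides.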 The conditions noted are these: small-molecule microarray binding, higher = more signal.
Test [2] is described as follows: yeast growth modulation, basal conditions, primary screen, YJM789 clinical isolate, OD600, 24 h (AID 1089).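 Also: growth of clinical yeast isolate S. cerevisiae YJM 789 seeded 1000 cells per well; test concentration not given here.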 The conditions noted are these: S. cerevisiae YJM789 growth, higher = more signal, called active from +8 up or from −8 down.
Test [3] in a line: fission yeast growth modulation, primary screen, strain 972, OD600, 24 h, no modulator (AID 1090).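 Also: basal condition with compound alone and no growth modifier present; test concentration not given here.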 The conditions noted are these: S. pombe 972 growth, higher = more signal, called active from +8 up or from −8 down.
Test [4] can be described thus: S. cerevisiae growth modulation with rapamycin, primary screen, strain BY4716, OD600, 96 h (AID 1091). Also: test concentration not given here. Particulars: higher = more signal, called active from +8 up or from −8 down.
For test [5], the target named is Torsin-1A-interacting protein 2 (Homo sapiens) (UniProt Q8NFQ8). In words: LULL1 binders on small-molecule microarray, primary screen, cell lysate, human LULL1 lysate, 635/667 nm fluorescence (AID 1092).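 Also: probe is lysate of COS7 cells overexpressing human LULL1; score merges per-feature 667 nm fluorescence with signal-to-noise.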 Particulars: hLULL1 lysate binding, 635 nm fluorescence, higher = more signal.
Test [6] in a line: E. coli growth modulation, two-sided OD650, primary screen, E. coli filamentation project, strain DRC41, 24 h (AID 1093).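 Also: MC1000 strain lacking acrAB efflux and sulA so SOS filamentation is blocked; test concentration not given here.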 Particulars: OD650, 24 h, higher = more signal, called active from +8 up or from −8 down.
Test [7] in a line: small-molecule microarray binders of probe aLefty2, primary screen, biochemical, biotinylated probe, 635/667 nm fluorescence (AID 1094).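 Also: score merges spot fluorescence near 667 nm with spot signal-to-noise ratio.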 Particulars: higher = more signal.
In test [8] the test system is Noggin (protein binding on small-molecule microarray). In words: Noggin binders on small-molecule microarray, primary screen, biochemical, 635/667 nm fluorescence (AID 1095).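 Also: score merges 667 nm feature fluorescence with signal to noise over triplicate slides.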 Particulars: 635 nm fluorescence, higher = more signal.
Test [9] deals with Neurogenic locus notch homolog protein 3 (Homo sapiens) (UniProt Q9UM47). Kind of test: NOTCH3 binders on small-molecule microarray, primary screen, biochemical, 635/667 nm fluorescence (AID 1096). Particulars: NOTCH3 binding, 635 nm fluorescence, higher = more signal.
Test [10] in a line: small-molecule microarray binders of probe aEGFR, primary screen, biochemical, biotinylated probe, 635/667 nm fluorescence (AID 1097).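 Also: probe is a biotinylated anti-EGFR antibody binding compounds printed on slides; score combines fluorescence near 667 nm and signal to noise of each spot.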 Particulars: higher = more signal.
Test [11] relates to Plasmodium falciparum Sir2 (PF13_0152, Sir2A). Kind of test: pfSir2 binders on small-molecule microarrays, primary screen, biochemical, small-molecule microarray, 635 nm fluorescence (AID 1098).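 Also: score merges spot fluorescence intensity with its signal-to-noise ratio.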 The conditions noted are these: small-molecule microarray binding, fluorescence 635 nm; higher = more signal.
Test [12] can be described thus: small-molecule microarray binders of probe aDKK1, primary screen, biochemical, biotinylated probe, 635/667 nm fluorescence (AID 1099).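 Also: score merges 667nm spot fluorescence with signal to noise across triplicate slides; reference of the scale not given here.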 The conditions noted are these: higher = more signal.
Test [13] is described as follows: small-molecule microarray binders of probe aCHRDL2, primary screen, biochemical, biotinylated probe, 635/667 nm fluorescence (AID 1100). The conditions noted are these: higher = more signal.
Test [14] can be described thus: splicing luciferase reporter signal modulators, primary screen, spliceosome inhibition project, cell-based, HEK293, splice +/- reporter (AID 1101).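 Also: HEK293 cells carrying a splicing-competent luciferase reporter gene; test concentration not given here.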 Particulars: luminescence, 24 h, higher = more signal, called active from +8 up or from −8 down. A general note: Reporter assays use an easily measured gene product as a stand-in for the process of interest.
Test [15] addresses Fibroblast growth factor 10 (Homo sapiens) (UniProt O15520). Kind of test: FGF10 binders on small-molecule microarrays, primary screen, biochemical, small-molecule microarray, 635 nm fluorescence (AID 1102). The conditions noted are these: FGF10 binding, fluorescence 635 nm, higher = more signal.
Test [16] has as its system glycogen synthase kinase-3 (GSK3A per assay name; protocol says GSK3B). In words: GSK3 binders on small-molecule microarrays, primary screen, biochemical, small-molecule microarray, 635 nm fluorescence, GSK3A (AID 1103). Also: the record names both GSK3A and GSK3B. Particulars: small-molecule microarray binding, fluorescence 635 nm; higher = more signal.
Test [17] has as its target Epidermal growth factor receptor (Homo sapiens) (UniProt P00533). Kind of test: EGFR binders on small-molecule microarrays, primary screen, biochemical, small-molecule microarray, 635 nm fluorescence (AID 1104).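 Also: score merges 667 nm emission intensity with spot signal to noise over triplicate slides.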 The conditions noted are these: EGFR binding, higher = more signal.
Test [18] has as its target Follistatin-related protein 3 (Homo sapiens) (UniProt O95633). In words: FSTL3 binders on small-molecule microarrays, primary screen, biochemical, small-molecule microarray, 635 nm fluorescence (AID 1105).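 Also: score merges emission near 667 nm and signal to noise per printed spot across three slides.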 Particulars: FSTL3 binding, higher = more signal.
Test [19] addresses Dickkopf-related protein 1 (Homo sapiens) (UniProt O94907). Kind of test: DKK1 binders on small-molecule microarrays, primary screen, biochemical, small-molecule microarray, 635 nm fluorescence scan (AID 1106).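 Also: score merges emission near 667 nm with signal to noise over three replicate slides.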 The conditions noted are these: DKK1 binding, higher = more signal.
Test [20] deals with Inhibin beta A chain (activin A). In words: INHBA (activin A) binders on microarrays, primary screen, biochemical, small-molecule microarray, 635 nm fluorescence scan (AID 1107).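 Also: mouse activin A protein probed at 4.33 µg/mL on printed slides; score merges bound-protein fluorescence near 667 nm with spot signal-to-noise.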 Particulars: small-molecule microarray binding, higher = more signal.

SMILES strings stand for the structures. Active and inactive are the calls of the source.

Torsin-1A-interacting protein 2 (Homo sapiens), sequence (Q8NFQ8 whole entry, looked up): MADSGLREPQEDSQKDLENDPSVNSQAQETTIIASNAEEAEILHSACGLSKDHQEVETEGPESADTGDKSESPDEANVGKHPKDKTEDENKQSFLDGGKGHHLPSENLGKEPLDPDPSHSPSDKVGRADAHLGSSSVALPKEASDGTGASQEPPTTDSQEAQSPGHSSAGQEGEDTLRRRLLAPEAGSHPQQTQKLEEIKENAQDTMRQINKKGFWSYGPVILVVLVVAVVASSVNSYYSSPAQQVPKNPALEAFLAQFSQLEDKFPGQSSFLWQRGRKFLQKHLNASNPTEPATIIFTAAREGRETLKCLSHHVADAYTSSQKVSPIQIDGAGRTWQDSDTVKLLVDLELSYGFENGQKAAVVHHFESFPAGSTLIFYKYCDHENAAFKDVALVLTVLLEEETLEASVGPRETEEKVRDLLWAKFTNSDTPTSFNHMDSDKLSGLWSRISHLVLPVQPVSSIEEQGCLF
Epidermal growth factor receptor (Homo sapiens), sequence (P00533 whole entry, looked up): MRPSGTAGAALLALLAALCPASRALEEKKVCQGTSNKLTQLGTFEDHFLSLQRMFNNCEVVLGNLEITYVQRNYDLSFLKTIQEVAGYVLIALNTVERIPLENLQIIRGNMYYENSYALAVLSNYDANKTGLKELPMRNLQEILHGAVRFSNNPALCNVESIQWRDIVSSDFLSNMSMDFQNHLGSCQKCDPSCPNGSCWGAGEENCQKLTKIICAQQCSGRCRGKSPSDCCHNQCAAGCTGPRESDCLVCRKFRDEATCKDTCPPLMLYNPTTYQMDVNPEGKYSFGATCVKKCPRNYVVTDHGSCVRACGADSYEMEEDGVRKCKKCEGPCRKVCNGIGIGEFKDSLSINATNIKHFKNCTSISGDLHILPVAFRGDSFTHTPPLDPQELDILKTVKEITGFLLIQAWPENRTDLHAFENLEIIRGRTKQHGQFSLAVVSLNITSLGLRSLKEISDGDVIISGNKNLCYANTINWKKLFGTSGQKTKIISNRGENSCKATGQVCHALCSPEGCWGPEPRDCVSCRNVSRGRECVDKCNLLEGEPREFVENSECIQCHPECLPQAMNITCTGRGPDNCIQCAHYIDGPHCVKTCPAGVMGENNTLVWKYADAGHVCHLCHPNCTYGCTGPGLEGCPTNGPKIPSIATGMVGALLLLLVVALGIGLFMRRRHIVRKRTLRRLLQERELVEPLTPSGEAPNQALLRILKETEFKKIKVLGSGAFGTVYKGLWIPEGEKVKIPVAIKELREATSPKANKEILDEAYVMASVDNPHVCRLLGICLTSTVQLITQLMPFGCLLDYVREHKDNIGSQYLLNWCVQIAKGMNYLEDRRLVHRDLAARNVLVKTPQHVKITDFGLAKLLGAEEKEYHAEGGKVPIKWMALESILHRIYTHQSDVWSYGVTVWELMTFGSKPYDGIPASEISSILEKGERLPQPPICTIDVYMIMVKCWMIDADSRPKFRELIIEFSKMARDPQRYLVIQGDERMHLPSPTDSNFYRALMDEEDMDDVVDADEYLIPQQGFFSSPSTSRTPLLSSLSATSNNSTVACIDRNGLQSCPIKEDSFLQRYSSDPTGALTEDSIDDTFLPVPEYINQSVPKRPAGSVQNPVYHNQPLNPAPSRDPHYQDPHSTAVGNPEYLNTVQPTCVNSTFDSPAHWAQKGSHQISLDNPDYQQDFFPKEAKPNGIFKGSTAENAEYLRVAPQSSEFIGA
Fibroblast growth factor 10 (Homo sapiens), sequence (O15520 whole entry, looked up): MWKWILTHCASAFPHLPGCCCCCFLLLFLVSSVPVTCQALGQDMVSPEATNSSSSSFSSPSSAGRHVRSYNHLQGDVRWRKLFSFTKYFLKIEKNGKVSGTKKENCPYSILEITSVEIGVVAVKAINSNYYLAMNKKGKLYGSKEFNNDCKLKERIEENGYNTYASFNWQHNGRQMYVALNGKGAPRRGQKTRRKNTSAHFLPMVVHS
Follistatin-related protein 3 (Homo sapiens), sequence (O95633 whole entry, looked up): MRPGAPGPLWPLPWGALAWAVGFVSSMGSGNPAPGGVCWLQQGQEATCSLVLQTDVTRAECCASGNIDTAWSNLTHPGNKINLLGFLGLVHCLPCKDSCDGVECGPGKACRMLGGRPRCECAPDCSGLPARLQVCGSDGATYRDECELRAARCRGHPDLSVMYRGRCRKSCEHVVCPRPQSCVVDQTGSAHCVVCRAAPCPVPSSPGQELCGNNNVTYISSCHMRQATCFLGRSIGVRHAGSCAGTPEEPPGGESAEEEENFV
Neurogenic locus notch homolog protein 3 (Homo sapiens), sequence (Q9UM47 whole entry, looked up): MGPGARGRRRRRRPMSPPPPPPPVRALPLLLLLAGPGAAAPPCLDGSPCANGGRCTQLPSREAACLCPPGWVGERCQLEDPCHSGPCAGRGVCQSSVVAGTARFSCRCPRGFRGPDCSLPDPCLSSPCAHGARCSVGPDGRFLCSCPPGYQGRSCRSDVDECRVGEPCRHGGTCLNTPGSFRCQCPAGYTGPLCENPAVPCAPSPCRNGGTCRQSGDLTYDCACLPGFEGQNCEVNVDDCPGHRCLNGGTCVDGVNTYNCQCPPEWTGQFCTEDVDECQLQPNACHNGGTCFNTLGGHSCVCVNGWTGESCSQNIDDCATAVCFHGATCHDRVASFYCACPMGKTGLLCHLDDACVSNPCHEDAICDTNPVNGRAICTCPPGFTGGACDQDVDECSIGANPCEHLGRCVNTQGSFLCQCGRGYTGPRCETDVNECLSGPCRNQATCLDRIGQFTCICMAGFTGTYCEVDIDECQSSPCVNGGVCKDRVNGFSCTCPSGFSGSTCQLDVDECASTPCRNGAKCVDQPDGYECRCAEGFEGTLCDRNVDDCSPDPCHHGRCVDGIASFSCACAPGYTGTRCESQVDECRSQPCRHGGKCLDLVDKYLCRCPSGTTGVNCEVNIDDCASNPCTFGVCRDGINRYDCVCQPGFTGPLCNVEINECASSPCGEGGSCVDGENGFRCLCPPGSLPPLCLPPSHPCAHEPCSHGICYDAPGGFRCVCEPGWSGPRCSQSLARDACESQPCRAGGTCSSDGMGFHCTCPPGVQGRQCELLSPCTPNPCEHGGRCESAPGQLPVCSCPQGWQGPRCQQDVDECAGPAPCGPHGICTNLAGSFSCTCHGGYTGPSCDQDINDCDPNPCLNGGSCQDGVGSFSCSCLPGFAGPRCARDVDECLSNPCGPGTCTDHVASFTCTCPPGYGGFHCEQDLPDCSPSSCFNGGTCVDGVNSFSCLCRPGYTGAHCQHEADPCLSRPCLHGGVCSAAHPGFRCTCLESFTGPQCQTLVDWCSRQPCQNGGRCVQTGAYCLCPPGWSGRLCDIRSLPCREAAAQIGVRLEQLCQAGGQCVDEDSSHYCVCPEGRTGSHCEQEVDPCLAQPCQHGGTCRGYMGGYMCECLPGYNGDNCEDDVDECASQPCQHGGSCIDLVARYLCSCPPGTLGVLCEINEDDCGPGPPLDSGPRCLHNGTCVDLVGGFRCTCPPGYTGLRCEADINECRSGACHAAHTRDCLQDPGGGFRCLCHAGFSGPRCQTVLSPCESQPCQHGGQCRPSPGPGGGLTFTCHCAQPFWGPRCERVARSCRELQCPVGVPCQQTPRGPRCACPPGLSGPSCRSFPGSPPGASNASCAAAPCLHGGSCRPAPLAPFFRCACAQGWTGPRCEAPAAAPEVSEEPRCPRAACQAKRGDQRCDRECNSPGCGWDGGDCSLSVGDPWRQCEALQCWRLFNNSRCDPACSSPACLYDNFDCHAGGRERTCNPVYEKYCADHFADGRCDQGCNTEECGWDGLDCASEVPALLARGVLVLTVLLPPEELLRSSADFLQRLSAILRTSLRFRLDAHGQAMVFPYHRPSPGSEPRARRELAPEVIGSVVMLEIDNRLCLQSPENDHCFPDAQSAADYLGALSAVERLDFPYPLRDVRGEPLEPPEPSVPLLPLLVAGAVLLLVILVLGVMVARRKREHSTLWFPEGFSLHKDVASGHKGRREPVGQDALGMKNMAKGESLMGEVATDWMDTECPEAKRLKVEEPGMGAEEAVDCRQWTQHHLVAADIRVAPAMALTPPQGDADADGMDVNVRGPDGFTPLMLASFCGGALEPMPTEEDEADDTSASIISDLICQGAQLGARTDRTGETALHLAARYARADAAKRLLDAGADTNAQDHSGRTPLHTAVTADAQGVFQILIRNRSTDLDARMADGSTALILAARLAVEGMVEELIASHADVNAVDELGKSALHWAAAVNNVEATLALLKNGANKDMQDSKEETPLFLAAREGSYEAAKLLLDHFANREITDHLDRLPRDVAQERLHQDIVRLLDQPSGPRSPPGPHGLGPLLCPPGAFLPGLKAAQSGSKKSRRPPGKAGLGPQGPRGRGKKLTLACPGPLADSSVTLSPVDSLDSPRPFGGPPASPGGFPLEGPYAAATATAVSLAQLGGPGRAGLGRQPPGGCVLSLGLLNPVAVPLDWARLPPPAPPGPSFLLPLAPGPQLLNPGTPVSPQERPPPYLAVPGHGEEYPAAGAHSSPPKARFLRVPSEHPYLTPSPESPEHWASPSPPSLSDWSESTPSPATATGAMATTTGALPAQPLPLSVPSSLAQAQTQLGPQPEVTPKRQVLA
Dickkopf-related protein 1 (Homo sapiens), sequence (O94907 whole entry, looked up): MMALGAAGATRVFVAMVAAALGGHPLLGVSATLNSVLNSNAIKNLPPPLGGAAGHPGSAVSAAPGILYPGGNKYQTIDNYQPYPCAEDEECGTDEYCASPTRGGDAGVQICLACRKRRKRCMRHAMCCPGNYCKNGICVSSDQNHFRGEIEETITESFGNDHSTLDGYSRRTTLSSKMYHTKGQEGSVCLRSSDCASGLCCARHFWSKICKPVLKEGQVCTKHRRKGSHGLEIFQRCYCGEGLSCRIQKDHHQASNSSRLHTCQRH

In the case of `CCN1C(=O)[C@H]2[C@H]3[C@H](O)[C@H](O)CC(=NOC[C@H]4O[C@H](c5ccccc5)C=C[C@@H]4Oc4ccc(OC)cc4)[C@@H]3CC[C@H]2C1=O`, the composite z-score in test [1] was 1.28; in [5], 0.996; in test [7], -0.0271; in test [8] it was 0.738; in test [9], 1.11; in test [10], -0.0085. The composite z-score in test [11] was 0.605; in test [12], 0.0709; in test [13] it was -0.187; in [15] it was 0.809; in test [16], 0.62; in test [17] it was 0.452. Besides, the composite z-score in [18] was 0.616; in [19], 0.85; in test [20], -0.0495. The z-score was -0.125 (inactive) in test [2]; -0.653 (inactive) in test [3]; -0.175 (inactive) in test [4]; 0.964 (inactive) in test [6]; 0.387 (inactive) in test [14].

Consider `CCCCC#C[C@@H]1C=C[C@H](Oc2ccc(C(=O)OC)cc2)[C@@H](COC(=O)OCC)O1`, for which the composite z-score in test [1] is 0.888; in [5], 0.508; in [7] it was -0.115; in test [8], 0.198; in test [9], 0.531; in test [10] it was -0.0051. For the same molecule, the composite z-score in test [11] was 0.716; in [12], 0.015; in test [13], -0.334; in test [15], 0.785; in [16] it was 0.277; in test [17], 0.385. For the same molecule, the composite z-score came to 1.05 in test [18], 0.414 in test [19] and 0.273 in test [20]. Also, the z-score is 0.143 (inactive) in test [2]; -19.5 (active) in test [3]; -0.611 (inactive) in [4]; 0.197 (inactive) in test [6]; 0.545 (inactive) in test [14].

In the case of `CC(C)(C)N1C(=O)[C@H]2[C@H]3[C@H](O)[C@H](O)CC(=O)[C@H]3CC[C@H]2C1=O`, the composite z-score in test [1] is 0.729; in test [5] it was 0.46; in test [7], -0.211; in test [8] it was 0.344; in test [9] it was 0.611; in [10] it was -0.0333. Also, the composite z-score in test [11] is 0.0159; in test [12], -0.282; in [13], -0.674; in test [15], 0.287; in [16] it was 0.694; in test [17], 0.456. Besides, the composite z-score in test [18] was 0.426; in [19] it was 0.624; in test [20], -0.167. In addition, the z-score in test [2] is 0.445 (inactive); in test [3], -0.109 (inactive); in test [4], 0.85 (inactive); in test [6], -0.29 (inactive); in [14] it was -0.432 (inactive).

As for `CO[C@H]1COC(=O)CC=C[C@@H](C)[C@H](OC)COC(=O)[C@@H]2CCCN2C(=O)CC=C[C@@H]1C`, the composite z-score in test [1] is 1.12; in [5], -0.328; in test [7] it was -0.229; in test [8] it was 1.41; in test [9] it was 0.716; in [10], 0.0115. The composite z-score in [11] was 0.686; in test [12], -0.382; in test [13], -1.14; in [15], 0.892; in test [16] it was 0.78; in test [17] it was 1.13. Moreover, the composite z-score in test [18] worked out at 1.49; in [19], 1.16; in test [20], 1.13. For the same molecule, the z-score was 0.221 (inactive) in test [2]; -0.0931 (inactive) in test [3]; -0.202 (inactive) in [4]; 0.619 (inactive) in test [6]; 0.308 (inactive) in [14].

With `CCN1C(=O)[C@H]2[C@H]3[C@H](O)[C@H](O)CC(=NO[C@@H](C)c4cn([C@H](CO)Cc5ccccc5)nn4)[C@@H]3CC[C@H]2C1=O`, the composite z-score in test [1] is 1.14; in test [5] it was 1.28; in [7], -0.264; in test [8], 0.387; in [9] it was 0.988; in [10], 0.0346. Besides, the composite z-score in [11] is 0.774; in test [12] it was 0.262; in [13] it was -0.426; in [15], 0.792; in [16], 0.92; in [17], 0.182. Further, the results for the composite z-score in test [18], in test [19] and in test [20] were 1.14, 0.692 and -1.1, respectively. The z-score is 0.149 (inactive) in test [2]; 0.718 (inactive) in test [3]; 0.726 (inactive) in test [4]; 0.194 (inactive) in test [6]; 0.358 (inactive) in test [14].

Values taken from PubChem BioAssay.
